In the library only some 3.5% were active in any assay of this set; here they are far more common.
GPR151 activ – activates the human receptor GPR151 | Q8TDV0 | PathHunter beta-arrestin GPR151 cells, luminescence | activation, % at 11.2 µM | 650,000 compounds, 1% hits | AID 1508602; in the data active = activation above about 4.9%;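 also: 0% = median of compound wells and 100% = cells with positive control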
Target sequence (Q8TDV0 whole entry, looked up): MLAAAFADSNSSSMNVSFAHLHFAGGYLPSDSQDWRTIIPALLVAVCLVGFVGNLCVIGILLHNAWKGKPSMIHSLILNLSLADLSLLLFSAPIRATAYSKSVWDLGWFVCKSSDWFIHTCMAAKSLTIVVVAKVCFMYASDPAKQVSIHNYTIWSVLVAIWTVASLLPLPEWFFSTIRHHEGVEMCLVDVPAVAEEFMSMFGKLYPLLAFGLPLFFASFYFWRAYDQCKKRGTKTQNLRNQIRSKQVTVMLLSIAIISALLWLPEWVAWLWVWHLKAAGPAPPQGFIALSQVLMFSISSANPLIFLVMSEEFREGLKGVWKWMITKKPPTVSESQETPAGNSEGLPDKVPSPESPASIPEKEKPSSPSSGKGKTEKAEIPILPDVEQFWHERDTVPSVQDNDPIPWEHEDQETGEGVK
MITF inh – blocks human microphthalmia-associated transcription factor | AlphaScreen MITF homodimerization, bead proximity signal | inhibition, % at 2.6 µM | AID 1259374 | 650,000 compounds, 0.91% hits; in the data active = inhibition above about 50%;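 also: 0% = vehicle wells with protein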
TEAD-YAP block – TEAD-YAP interaction inhibition | HEK-TIYL cells, TEAD-Gal4/YAP UAS-luciferase luminescence | inhibition, % at 9.12 µM | 640,000 compounds, 1.4% hits | AID 1259422; in the data active = inhibition above about 32%;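 also: 0% = median of test compound wells and 100% = reference inhibitor wells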
FBW7 activator – activators of human E3 ligase FBW7 | Q969H0 | normalized activity (activation), % at 26.1 µM | 650,000 compounds, 0.13% hits | AlphaScreen FBW7–phospho-cyclin E peptide binding, activator screen; in the data active = normalized activity above about 1.9%;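 also: purified mutant Fbw7 with reduced substrate affinity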
* marks the source's active call; other numbers are inactive results.

SMILES | GPR151 activ | MITF inh | TEAD-YAP block | FBW7 activator
COc1ccc(C(=O)N/N=C/c2cc(Cl)cc(Br)c2O)cc1 | -1.4 | 25.8 | 33.4* | 0.0
CC(C)NC(=O)NC(=O)COc1ccccc1C#N | -0.8 | -4.8 | -34.5 | 0.0
CC1(C)CC(=O)C2=C(C1)Nc1ccc3ncccc3c1C2c1cn[nH]c1-c1ccc(F)cc1 (centres undefined) | -0.7 | -1.6 | 35.4* | -0.1
CCOC(=O)c1c(NC(=O)C(C)Oc2ccc(OC)cc2)sc2c1CCCC2 (centres undefined) | -2.5 | 9.3 | -0.7 | -0.3
CCOc1ccccc1N(CC)C(=O)C(=O)Nc1ccc2nc3n(c(=O)c2c1)CCCCC3 | 0.9 | -2.4 | 2.4 | -0.1
Cc1nc2c(C)cccn2c1C(=O)NCc1ccc2c(c1)OCO2 | -0.8 | -10.7 | 33.5* | 0.1
Cc1cc(=O)oc2cc(NC(=O)Cn3ncc4c3-c3ccccc3OC4)ccc12 | -0.2 | -1.3 | 48.7* | 0.0
COc1ccc2oc(C(Cl)(Cl)Cl)cc(=O)c2c1 | -0.9 | 19.6 | 50.1* | 0.5
Oc1ccccc1CNc1ccc2c(c1)OCCO2 | -0.5 | 4.6 | -19.2 | -0.2
O=[N+]([O-])c1ccc(NC(c2ccco2)c2ccc3cccnc3c2O)cc1 (centres undefined) | 0.7 | 57.6* | 69.8* | -2.0
Cc1ccc(-c2cncc(-c3cc(N4CCC(O)CC4)nc(-c4ccccc4)n3)c2)cc1 | 0.2 | -49.0 | -5.1 | 0.6
Cc1ccc(OCC(O)Cn2c(C3CC(=O)N(c4ccccc4F)C3)nc3ccccc32)cc1C (centres undefined) | 0.0 | 16.3 | 32.3* | 1.0
CC(=O)Nc1ccccc1Nc1cc(Nc2ccc3c(c2)CC(=O)N3)ncc1C(F)(F)F | -1.0 | 7.0 | 40.6* | 0.0
CCc1nc2ccc(Nc3nccc(-c4cncc(N5CCOCC5)c4)n3)cc2o1 | 1.3 | 16.8 | 34.1* | 0.6
Cc1csc(NC(=O)CSc2nc3c(C)cccc3cc2C#N)n1 | -1.0 | 8.1 | 5.3 | 0.0
COCCCn1c(C)cc(C(=O)CSc2ncnc3sccc23)c1C | 0.2 | 13.6 | 43.3* | -0.4
COc1cccc(CN(CCN(C)C)C(=O)c2cnc3cc(-c4cn[nH]c4)ccn23)c1 | -1.7 | -4.0 | -10.2 | -0.1
CC1=CC2=NC(=O)/C(=C\c3cc(C)n(-c4cc(C)cc(C)c4)c3C)C(=N)N2O1 | 0.7 | 4.3 | 55.0* | 0.0
Cc1ccc(S(=O)(=O)C2CCN(C(=O)c3cc(C)n(C)n3)CC2)cc1 | 0.1 | 2.8 | 7.5 | 0.0
O=C(NC1CC1)C1CCN(C2CCN(C(=O)Cc3c[nH]c4ccccc34)CC2)CC1 | -0.1 | 1.1 | 0.5 | 0.0
OCCCNc1cc(-c2ccccc2)nc(-c2ccccn2)n1 | 1.1 | 21.9 | 78.3* | -0.8
O=C(NCCc1ccccc1)c1ccc(Cl)cc1 | -5.7 | 17.8 | 64.1* | 0.1
CCOC(=O)c1c(NC(=O)CSc2nnc(CNC(=O)Cc3ccc(OC)cc3)n2-c2cc(C)ccc2C)sc2c1CCC2 | 0.8 | -2.0 | 0.5 | 0.4
Cc1ccc(N/C(=N/S(=O)(=O)c2ccccc2)c2ccccc2)cc1 | 1.2 | 9.0 | 43.7* | 0.3
COc1cc(O)cc(OC)c1OC | 3.1 | -11.0 | 63.3* | -0.1
SMILES | GPR151 activ | MITF inh | TEAD-YAP block | FBW7 activator
COc1ccc(CCNc2nc(-c3ccc(C(=O)NC4CC4)cc3)nc3c2ncn3C2CCCCC2)cc1 | 1.4 | 6.9 | 51.2* | 0.1
Cc1ncc(CO)c(/C=N/NC(=O)c2ccc(C(C)(C)C)cc2)c1O | 0.4 | 14.7 | 82.6* | -0.3
C[C@@H]1NC(=O)[C@@H]2C[C@H](NC(=O)Nc3ccc(C(F)(F)F)cc3)CN2C1=O | -0.6 | 12.5 | 3.2 | 0.0
COCCNCCOc1ccc(C)cc1Cl | 1.3 | 33.8 | -1.5 | 0.2
CC(=O)N1CCN(C2=NC(=O)/C(=C\c3ccc(-c4cccc(C(F)(F)F)c4)o3)S2)CC1 | -0.6 | 13.6 | 13.2 | 0.1
CCCC(=O)NC(c1ccc(SC)cc1)c1ccc2cccnc2c1O (centres undefined) | -0.6 | 14.6 | 82.3* | -0.9
Cc1ccc2nc(-c3ccccn3)[nH]c2c1 | -7.5 | -3.4 | 64.2* | -1.9
Nc1ncnc(N/N=C/c2cccnc2)c1[N+](=O)[O-] | -3.1 | -1.0 | 20.0 | -0.5
O=C1CSC(c2ccc(F)cc2)N1c1ccc(Oc2ccc3ccccc3c2Cl)c(Cl)c1 (centres undefined) | 1.7 | -3.2 | -10.6 | -0.1
CCN1/C(=C/c2ccc3ccc(C)cc3[n+]2CC)Sc2cc(C)c(C)cc21 | 1.6 | 23.8 | 89.3* | -0.6
O=C(Nc1cc(=O)[nH]c(=O)[nH]1)c1cc([N+](=O)[O-])ccc1Cl | 0.9 | 24.6 | -11.5 | 0.1
COc1cccc(CN(CCN(C)C)C(=O)Nc2ccc(-c3cn[nH]c3)cc2N(C)C)c1 | -1.5 | 25.3 | 49.6* | -0.2
C=C(C)CN1CCN(c2c(Cl)cccc2NC(=O)c2ccc(Br)o2)CC1 | 1.5 | 5.6 | -4.7 | 0.2
COc1ccccc1N1CCN(C(=S)NCCN2CCOCC2)CC1 | -1.4 | 8.4 | 65.8* | 0.2
Cc1c(C(=O)O)ccc2c1N[C@@H](c1ccc(F)cc1)[C@H]1CC=C[C@@H]21 | -0.2 | 63.6* | -11.8 | -0.6
COc1ccc(COC(=O)c2cccc(S(=O)(=O)NCc3ccccc3)c2)cc1F | 0.8 | -3.4 | 45.2* | -0.1
CCCCc1ccc(N2C(=O)CSC2c2ccccc2)cc1 (centres undefined) | -2.0 | 22.0 | 3.8 | 0.1
CCOc1ccc(-c2nnn(CC(C)=O)n2)cc1OCC | 0.1 | 5.5 | -52.5 | -0.1
O=C(NCCCn1ccnc1)C1CC12CCN(C(=O)C1(c3ccccc3)CCCCC1)CC2 (centres undefined) | 1.3 | 11.4 | 38.0* | 0.1
COc1ccc(C(=O)OCCN2CCCCC2)c(OC)c1 | -0.8 | 5.9 | -7.8 | 0.1
CCOC(=O)c1sc(N)c(C#N)c1CSc1nnc(-c2ccc(OC)c(OC)c2)o1 | -0.7 | -2.3 | 43.5* | -0.2
O=C(CSc1nc2ccc(NC(=O)c3ccccc3Cl)cc2s1)Nc1ccccc1 | -0.2 | -2.2 | -40.9 | -0.2
CCNC(=O)CN(c1cccc(Cl)c1)S(C)(=O)=O | -0.3 | -11.2 | -7.9 | 0.0
O=Cc1ccc(OCc2cccc(C(=O)O)c2)c(Cl)c1 | -7.7 | 2.9 | 87.8* | 0.1
Cc1cccc(C)c1OCC(=O)N/N=C/c1ccccc1O | 0.6 | 13.3 | 50.9* | 0.0
SMILES | GPR151 activ | MITF inh | TEAD-YAP block | FBW7 activator
COc1ccc(-c2csc(NC(=O)c3cc(Cl)ccc3[N+](=O)[O-])n2)cc1 | -0.6 | 5.7 | -8.0 | -0.2
CC(=O)Nc1ccc(Nc2nc(Nc3ccc4ncccc4c3)nc3c2ncn3-c2ccccc2)cc1 | 1.0 | 1.5 | 40.2* | 0.2
Cc1ccc(-c2nc(N3CCN(C)CC3)c3ccccc3n2)cc1 | -0.6 | 12.3 | -5.8 | -0.1
O=C(Cn1cnc2ccccc21)NCc1nc(-c2ccccc2)no1 | 0.2 | -6.1 | 13.5 | 0.1
c1ccc(CC2CCN(c3ncnc4sccc34)CC2)cc1 | 3.3 | 1.3 | 33.6* | -0.1
CCCCN(C)S(=O)(=O)c1ccc(C(=O)Nc2cccc3c2C(=O)NC3=O)cc1 | 0.7 | -1.9 | 7.0 | 0.1
COc1cccc(C2C(C#N)=C(N)Oc3n[nH]c(-c4ccc5ccccc5c4)c32)c1 (centres undefined) | 0.6 | -2.8 | -2.0 | -0.6

Source: PubChem BioAssay (The Scripps Research Institute Molecular Screening Center)
